According to the supplement of paper PMC11006884:
Targets with a hit are over-represented here; the source holds about 6,500 in all. About 2% of all pairs of compound and target were hits. Values without a mark were called inactive.

compound: COC(=O)C#Cc1ccccc1 [methyl 3-phenylpropiolate]; assay: log2 ratio of iodoacetamide-alkyne labeling of the cysteine site, DMSO over compound (competition); higher = stronger covalent engagement of the cysteine by the compound, active = 1 or more; conditions: 500 µM; treatment time 1 h; system: HEK293T cell lysate
Procedure, shortened: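 Three replicates, each with duplicate channels, were prepared from HEK293T lysate (2 mg/mL) treated with vehicle or electrophile at 500 µM for 1 h at ambient temperature. Iodoacetamide alkyne was then applied for 1 h, and samples were clicked to sCIP-TMT reagents, pooled, trypsin-digested overnight at 37 °C, enriched on streptavidin, acid-eluted and analysed on Orbitrap Eclipse LC-MS/MS with FAIMS, with FragPipe quantification. The log2 competition ratio per cysteine is the mean control-channel divided by the mean compound-channel reporter intensity. Cysteines quantified in only one replicate were left out.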

Target | log2 ratio of iodoacetamide-alkyne labeling
UniProt Q8WUQ7_C699 | 0.0859
SLFN11 C126 (UniProt Q7Z7L1) | 0.146
INTS1 C643 (UniProt Q8N201) | 0.127
NIPBL C1795 (UniProt Q6KC79) | -0.189
TXNDC17 C43 (UniProt Q9BRA2) | 1.34 (active)
AKT1S1 C61 (UniProt Q96B36) | 0.266
RSBN1L C280 (UniProt Q6PCB5) | 0.649
UniProt Q8IX01_C656 | 2.27 (active)
SEC14L1 C258 (UniProt Q92503) | 0.208
ZGPAT C377 (UniProt Q8N5A5) | 0.342
PTCD3 C642 (UniProt Q96EY7) | 0.535
CCT7 C29 (UniProt Q99832) | 1.51 (active)
NCAPG C751 (UniProt Q9BPX3) | 0.416
PDCD6IP C40 (UniProt Q8WUM4) | 0.812
RANBP9 C610 (UniProt Q96S59) | 0.53
UniProt Q8NFC6_C2164 | 0.286
SECISBP2 C719 (UniProt Q96T21) | -0.258
UniProt Q8NB37_C154 | 0.389

Target | log2 ratio of iodoacetamide-alkyne labeling
DHX29 C1025 (UniProt Q7Z478) | 0.0649
KHSRP C296 (UniProt Q92945) | 0.00483
SMC5 C726 (UniProt Q8IY18) | 0.249
RDH13 C30 (UniProt Q8NBN7) | 0.116
UniProt Q8WZA9_C373 | 0.706
ADO C258 (UniProt Q96SZ5) | 0.15
THOC2 C743 (UniProt Q8NI27) | 0.442
GATAD2B C423 (UniProt Q8WXI9) | 0.12
USP9X C1061 (UniProt Q93008) | 0.0678
FLAD1 C496 (UniProt Q8NFF5) | 1.06 (active)
DHX38 C27 (UniProt Q92620) | 1.36 (active)
ACD C406 (UniProt Q96AP0) | 0.713
ACO2 C448 (UniProt Q99798) | 1.71 (active)
TBC1D15 C686 (UniProt Q8TC07) | 0.635
CAND1 C275 (UniProt Q86VP6) | -0.226
UniProt Q86Y56_C409 | 0.492
LARP1 C502 (UniProt Q6PKG0) | 0.269
